This assay deals with EPHB2. The following applies: concentration: 1 μM, replicates: in singlicate; n = 1.
Regarding `COc1cc(Nc2nccc(N3CCC(NC(=O)C4COc5ccccc5O4)C3)n2)cc(OC)c1OC` (stereo not shown) [GSK1379761], the “%Inh” value came out at 8%.

As for `COc1cccc(-n2cnc3c(N)ncnc32)c1` [SKF-97416], the “%Inh” value is 19%.

For `CC(C)(C)c1ccc(C(=O)Nc2cn3cc(-c4ccccc4)ccc3n2)cc1`, the “%Inh” value stood at 0%.

On to `COc1ccc(-c2coc3ccc(-c4nnc(SCc5cccc(C#N)c5)o4)cc23)cc1`, for which the “%Inh” value is listed as 5%.

Consider `OCCCNc1nccc(-c2c(-c3cccc(C(F)(F)F)c3)nn3cc(C(F)(F)F)ccc23)n1` [GW630813], for which the “%Inh” value is given as 0%.

Take `COC(=O)c1c(-c2ccccc2)c2cc(Br)ccc2c(=O)n1Cc1ccc(S(C)(=O)=O)cc1`: the “%Inh” value is reported as 21%.

On to `Cc1cc(Nc2nc(-c3cccc(C)n3)nc3ccccc23)ccn1` [GW872411], for which the “%Inh” value was determined as 0%.

Consider `Nc1ncnc2c1ncn2-c1ccc(Cl)cc1` [AH2635], for which the “%Inh” value is recorded as 0%.

With `CN(C)c1cc(-c2ccc3c(N)n[nH]c3c2)nc(N)n1` [GSK2219329], the “%Inh” value is 0%.

For `COc1ccc(-c2cc3c(C)nc(N)nc3n([C@H]3CC[C@H](OCCO)CC3)c2=O)cn1`, the “%Inh” value was 0%.

As for `O=C(NCc1cccs1)c1cc(C(=O)c2c(Cl)cccc2Cl)c[nH]1` [GW823670], the “%Inh” value was determined as 0%.

For `COc1cc2ncn(-c3cc(OCc4ccncc4Br)c(C(N)=O)s3)c2cc1OC` [GW854278], the “%Inh” value was 9%.

`Cc1nnc(-c2ccc(C)c(-c3ccc(C(=O)O)cc3)c2)o1` [GW608005]: the “%Inh” value was 0%.

In the case of `Cc1nc(N(C)[C@H]2CN(C(=O)CC#N)CC[C@H]2C)c2cc[nH]c2n1`, the “%Inh” value amounted to 0%.

As for `O=C1NC(=O)C(c2ccccc2)=C1Nc1cccc(O)c1` [SB-390534], the “%Inh” value was determined as 0%.

Take `COc1ccc(Nc2nccc(N3CCC(NS(=O)(=O)c4ccc(NC(C)=O)cc4)C3)n2)cc1` (stereo not shown) [GSK1379729]: the “%Inh” value turned out to be 1%.

In the case of `COC(=O)c1c(-c2ccccc2)c2cc(Br)ccc2c(=O)n1Cc1ccc(NC(=O)CCC(=O)O)cc1`, the “%Inh” value turned out to be 7%.

In the case of `Cl.NS(=O)(=O)c1cccc(Nc2cc(-c3ccc(F)cc3)n[nH]2)c1` [GW824645], the “%Inh” value stood at 0%.

As to `Fc1cccc(CSc2nnc(-c3ccc4c(c3)CCO4)o2)c1`, the “%Inh” value is given as 23%.

As to `Cl.c1ccc(Cn2cnc3cc(Nc4ncnc5ccccc45)ccc32)cc1` [GW272142], the “%Inh” value came out at 0%.

For `CN1C(=O)C(Nc2cc(Cl)c(O)c(Cl)c2)=C(c2ccc(Cl)cc2)C1=O` [SB-404321], the “%Inh” value is reported as 15%.

With `COc1cc(OC)cc(-c2cc3cnc(N)nc3nc2NC(=O)NC(C)(C)C)c1`, the “%Inh” value is on record as 0%.

On to `Nc1ncnc2c1ncn2-c1cccc2ccccc12` [SKF-97184], for which the “%Inh” value is 12%.

`COc1cccc(C2=C(N(C)c3ccccc3)C(=O)NC2=O)c1` [SB-334865]: the “%Inh” value is on record as 14%.

Regarding `Cc1ccc(Oc2ccc(Nc3ncnc4cc[nH]c34)cc2C)cn1`, the “%Inh” value was found to be 7%.

Regarding `CN1C(=O)C(Nc2ccccc2)=C(c2ccccc2)C1=O` [SB-300079], the “%Inh” value turned out to be 0%.

As to `CCc1nc(-c2cccc(C)c2)c(-c2ccncc2)s1`, the “%Inh” value is listed as 2%.

`Cc1cccc(-c2nc(Nc3ccc4c(cnn4C)c3)c3ccccc3n2)n1` [GW876731]: the “%Inh” value amounted to 6%.

As for `Nc1n[nH]c2nnc(-c3ccccc3)c(-c3ccccc3)c12` [GW554060], the “%Inh” value amounted to 0%.

`CCS(=O)c1ccc(-c2coc3ccc(-c4nnc(C)o4)cc23)cc1` (stereo not shown): the “%Inh” value is reported as 0%.

For `COc1ccc(CNC(=O)NC2CCN(c3ccnc(Nc4ccc(F)cc4)n3)C2)cc1` (stereo not shown) [GSK1379706], the “%Inh” value amounted to 30%.

Regarding `COc1ccc(-n2cnc3c(N)ncnc32)cc1` [SKF-97236], the “%Inh” value is 0%.

In the case of `COc1ccc(-c2cc3c(C)nc(N)nc3n([C@H]3CC[C@H](O)CC3)c2=O)cn1`, the “%Inh” value worked out at 0%.

Regarding `Nc1ncnc2c1ncn2-c1cccc(F)c1` [SKF-97560], the “%Inh” value came out at 4%.

As for `Cc1cccc(-c2cc(-c3c[nH]nc3-c3ccccn3)ccn2)c1` [GW679395], the “%Inh” value stood at 17%.

For the molecule `Cc1c(Cn2c(C)nn3c(=O)cc(N4CCO[C@H](C)C4)nc23)cccc1C(F)(F)F` [GSK2373690], the “%Inh” value is on record as 0%.

For the molecule `CCCNC(=O)Nc1ccc(Oc2ncnc3ccn(C)c23)cc1`, the “%Inh” value came out at 20%.

These data come from article PMC5540273 (PLoS ONE, 2017).
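Further: KINOMEscan kinase panel screen.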
